Bioassay records: PubChem, National Center for Advancing Translational Sciences (NCATS)
Tb PYK inh – T. brucei pyruvate kinase inhibition | Q57TT1 | TbPYK enzyme, Kinase-Glo Plus ATP luminescence, 45 min | Potency, µM (top dose mostly 76.8 µM), inactives show top-dose activity, negative = inhibition, usual class: inhibitors | 410,000 tested, 0.12% active | AID 624173; further: nearly all actives have a fitted effect of over 50% in size
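Assay buffer: 50 mM TEA pH 7.2, 100 mM KCl, 10 mM MgCl2, 0.05% BSA, 0.01% Tween-20. Pyruvate kinase from T. brucei plus substrate met compound, then ADP (130 uM final). Luminescence was read post 45 min RT.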
LmPK inh – blocks Leishmania mexicana pyruvate kinase activity | purified LmPK, Kinase-Glo ATP luminescence, 1 h | Potency, µM (top dose mostly 57.5 µM), for the others: at the top dose activity change, negative = inhibition, actives largely listed as inhibitors | Q27686 | AID 1721 | 290,000 tested, 0.37% active
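0.1 nM LmPK, 0.5 mM PEP, 0.1 mM ADP; 50 mM imidazole pH 7.2, 7 mM MgCl2, 50 mM KCl; 1 h RT. Kinase-Glo luminescence readout, normalized to no-enzyme (full inhibition) and uninhibited wells.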
RE007 growth inh – less growth of the S. pombe RE007 Vpr strain | AID 651644 | Potency, µM (doses to about 92.2 µM), for the others: at the top dose activity change, negative = less growth, actives largely listed as inhibitors | 360,000 tested, 0.21% active | S. pombe RE007 Vpr strain, BacTiter-Glo ATP luminescence, 24 h; active means well fitted falling curve with a large enough effect; inconclusive means small, poorly fitted or top-dose-only effect; inactive means no such curve, though single readings can be large or run the other way; further: nearly all actives have a fitted effect of over 50% in size
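Fission yeast RE007 carrying one integrated HIV-1 vpr copy, seeded at OD 0.01 in PMG+AL medium with 23 nL pinned compound. Grown 24 h at 30 degrees; viability read by BacTiter-Glo luminescence after 5 min.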
Giardia FBPA inh-1 – inhibitors of Giardia lamblia fructose-1,6-bisphosphate aldolase; A8B2U2; purified Giardia FBPA; Potency, µM (series often up to 59.6 µM), for inactives: at the highest dose activity, negative = inhibition, hits mostly inhibitors; 290,000 tested, 0.71% active; further: nearly all actives have a fitted effect of over 55% in size
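Giardia FBPA (40 nM reagent) was preincubated 10 min at RT with compound (up to 57.5 uM final), then substrate plus GAPDH/TPI/NAD/arsenate coupling system with diaphorase/resazurin was added; resorufin fluorescence (525/598 nm) was read after 20 min.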
Giardia growth – inhibitors of Giardia lamblia growth. 1,500 tested, 5% active. Potency, µM (highest dose often 57.5 µM), for inactives: top-dose activity change, negative = inhibition, hits mostly inhibitors. shares compounds with Giardia FBPA inh-1. AID 2785. Giardia lamblia trophozoite growth inhibition;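 further: trophozoites exposed to compound for 48 h at 37 °C; nearly all actives have a fitted effect of over 70% in size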
Mammal cell tox – counter-screen for Giardia aldolase inhibitors: mammalian cell toxicity. Potency, µM (highest dose often 57.5 µM), for the others: at the highest dose viability change, negative = toxicity, usual class: inhibitors. 1,500 tested, 4% active. mammalian cell viability counter-screen, qHTS. shares compounds with Giardia FBPA inh-1;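 further: Chinese hamster ovary cells used as mammalian cytotoxicity surrogate; viability measured as cellular ATP by luminescence; compound exposure lasted 48 h before reading; nearly all actives have a fitted effect of over 60% in size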
Giardia FBPA inh-2 – confirmation of Giardia fructose-bisphosphate aldolase inhibitors; 1,500 tested, 5% active; purified Giardia aldolase enzyme activity, qHTS; Potency, µM (highest dose often 57.5 µM), inactives show at the top dose activity change, negative = inhibition, hits mostly inhibitors; shares compounds with Giardia FBPA inh-1; further: nearly all actives have a fitted effect of over 45% in size
Rabbit aldolase – blocks rabbit muscle aldolase in Giardia aldolase selectivity test; shares compounds with Giardia FBPA inh-1; Rabbit muscle FBPA enzyme inhibition, selectivity counter-screen; Potency, µM (highest dose often 57.5 µM), without a hit: at the highest dose activity, negative = inhibition, actives largely listed as inhibitors; 1,500 tested, 4% active; AID 2794; further: nearly all actives have a fitted effect of over 60% in size
Target sequence (P00883 whole entry, looked up): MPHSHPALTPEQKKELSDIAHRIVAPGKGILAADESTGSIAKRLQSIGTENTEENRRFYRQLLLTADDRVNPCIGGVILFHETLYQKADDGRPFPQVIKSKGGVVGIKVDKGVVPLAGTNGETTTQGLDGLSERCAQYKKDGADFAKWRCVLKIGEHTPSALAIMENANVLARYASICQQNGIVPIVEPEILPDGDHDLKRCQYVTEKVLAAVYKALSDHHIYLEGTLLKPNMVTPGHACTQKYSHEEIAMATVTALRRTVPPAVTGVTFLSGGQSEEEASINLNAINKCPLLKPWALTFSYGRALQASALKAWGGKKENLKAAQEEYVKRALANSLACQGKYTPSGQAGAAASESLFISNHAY
GAPDH coupling – counter-screen for Giardia aldolase inhibitors: GAPDH coupling enzyme; 1,500 tested, 6% active; Potency, µM (doses to about 57.5 µM), for inactives: at the highest dose activity change, negative = inhibition, usual class: inhibitors; shares compounds with Giardia FBPA inh-1; GAPDH coupling enzyme counterscreen, biochemical, qHTS; AID 2795; further: nearly all actives have a fitted effect of over 55% in size
* marks the source's active call; other numbers are inactive results; u = inconclusive; x = no result shown; [ ] = dose if it differs, or a comment. Rows were chosen to be rich in hits. Some 0.95% of all compounds tested hit in one or more screens of this group. Unless noted, the call rests on the fitted dose curve; in most records, active means well fitted curve in the direction sought with a large enough effect; inconclusive means small, poorly fitted or top-dose-only effect, or another doubt; inactive means no such curve, though single readings can be large; an effect the other way counts as inactive or inconclusive. On the % scale 0 is the no-effect control and ±100 the full control effect; potency means the concentration at half of the fitted maximal effect.

SMILES	Tb PYK inh	LmPK inh	RE007 growth inh	Giardia FBPA inh-1	Giardia growth	Mammal cell tox	Giardia FBPA inh-2	Rabbit aldolase	GAPDH coupling
O=C(Nc1nc(-c2ccccn2)cs1)c1ccc([N+](=O)[O-])o1	u	-7.8%	-7.0%	x	x	x	8.4%	-4.2%	0.5%
Cc1c(C(=O)O)c(O)cc2c1C(=O)c1c(O)c([C@@H]3O[C@H](CO)[C@@H](O)[C@H](O)[C@H]3O)c(O)c(O)c1C2=O	-29.4%	x	u	x	x	x	x	x	x
Nn1cnnc1N/N=C/c1ccc(Cl)cc1Cl	0.5%	-4.5%	-3.5%	-29.9%	-9.9%[38.3 µM]	u	5.8µM*	8.19µM*	9.19µM*
CCC(C)(C)OC(=O)N[C@@H](Cc1c[nH]c2ccccc12)C(=O)N[C@@H](CCSC)C(=O)N[C@@H](CC(=O)O)C(=O)N[C@@H](Cc1ccccc1)C(N)=O	0.2%	x	x	x	x	x	x	x	x
O=C(COCc1cc(-c2cccs2)on1)NCc1ccccc1Cl	-2.3%	x	x	x	x	x	x	x	x
CC[C@H](OC(C)=O)C(C[C@H](C)NC)(c1ccccc1)c1ccccc1	-4.6%[157 µM]	x	x	x	x	x	x	x	x
Cc1ccccc1NNC(=O)C(=O)NNc1ccccc1C	6.2%	2.1%	33.1%	15.8µM*	u	-6.1%	-11.0%	5.1%	8.1%
CCCS(=O)(=O)c1ncc(Cl)c(C(=O)N(Cc2ccccc2)Cc2ccco2)n1	-4.4%	x	x	x	x	x	x	x	x
O=C(Nc1nc(-c2ccccn2)cs1)c1ccccc1-n1cnnn1	u	-5.1%	-7.7%	7.92µM*	20µM*	u	-3.9%	-15.6%	u
O=C(O)c1cc2nccc(-c3ccco3)n2n1	-3.3%	4.2%	-8.8%	-8.0%	x	x	x	x	x
O=C(O)CCCCCN1C(=O)/C(=C\c2ccc(-c3ccc(Cl)cc3)o2)SC1=S	-3.3%	-6.5%	20.0%	15.8µM*	10.9%[10.4 µM]	4.2%	-4.0%	3.1%	14.8%
COc1cc(SC)ccc1C(=O)Nc1c(C)cccc1C	0.6%	6.8%	18.5%	-0.8%	x	x	x	x	x
O=C1[C@@H]2[C@H]3CC[C@H](C3)[C@@H]2C(=O)N1CCCCN1CCN(c2ncccn2)CC1	2.1%	x	x	x	x	x	x	x	x
CN(CC(=O)N1CCOCC1)Cc1c(Cl)cccc1NC(=O)c1ccccc1	-4.8%	x	x	x	x	x	x	x	x
NS(=O)(=O)c1ccc(CCNCC#Cc2ccccc2)cc1	3.2%	-1.8%	1.9%	22.4µM*	42.9%	-6.9%	0.3%	-0.8%	8.7%
CCSC1(SCC)N=C(N)C2(C#N)C(c3ccccc3)NC3=C(CCC3)C12C#N (stereo unspecified)	-12.6%	5.9%	u	-4.8%	x	x	x	x	x
COc1ccc(CNC(=O)CN(C)Cc2ccc(C(C)(C)C)cc2)cc1	6.9%	-12.1%	-2.7%	22.4µM*	-10.2%[10.4 µM]	-5.8%	-5.3%	-5.3%	-0.3%
CCCCC(F)(F)[C@@]1(O)CC[C@H]2[C@H](CC(=O)[C@@H]2CCCCCCC(=O)O)O1	0.8%	x	x	x	x	x	x	x	x
